Measured potencies and affinities stand elsewhere. Activity calls are given as the source filed them. How the calls were made is not given here.
Experiment: HeLa cell cytotoxicity, dose response, cytotoxicity control, 48 h, plate reader, cherry-picks (AID 504942)
Details: series mostly up to 38 µM

Question: Which outcome does the source give for `N#CC(c1ccc(Cl)nn1)c1c(F)cccc1Cl` (centres undefined) here?
Answer: inactive

Question: For `Cc1cc(NC(=O)c2cc([N+](=O)[O-])ccc2Cl)no1`, which outcome is on record?
Answer: inactive

Question: Which outcome does the source give for `Cc1ccc(C)c(S(=O)(=O)NC2CCSC2=O)c1` (centres undefined) here?
Answer: inactive

Question: With `O=C(c1cccc([N+](=O)[O-])c1)N1CC2C3C=CC(C3)C2C1` (centres undefined) as the molecule, how does the outcome read?
Answer: inactive

Question: Which outcome does the source give for `CCOC(=O)c1ccc(N2Cc3ccccc3C2=N)cc1` here?
Answer: inactive

Question: For `O=C(NC1CCS(=O)(=O)C1)c1cccc(Br)c1` (centres undefined), which outcome is on record?
Answer: inactive

Question: For `N#CN(Cc1ccccc1)Cc1ccccc1`, which outcome is on record?
Answer: inactive

Question: Which outcome does the source give for `CCOc1ccc(CNC2CCCc3ccccc32)cc1` (centres undefined) here?
Answer: inactive

Question: Which outcome does the source give for `CC(C)(C)NC(=O)c1cc(Cl)ccc1[N+](=O)[O-]` here?
Answer: inactive

Question: For `CCNC(=O)COc1ccc2ccccc2c1`, which outcome is on record?
Answer: inactive

Question: With `Nc1ccc(OCc2ccccc2)cc1[N+](=O)[O-]` as the molecule, how does the outcome read?
Answer: inactive

Question: Which outcome does the source give for `O=C1C=C(c2cc(F)ccc2F)C[C@@H](c2ccc(F)cc2)C1` here?
Answer: inactive

Question: Which outcome does the source give for `CCOC1=CC(=O)OC(c2ccccc2)C1` (centres undefined) here?
Answer: inactive

Question: For `CCOc1ccc(-n2cccc2C=O)cc1`, which outcome is on record?
Answer: inactive

Question: Which outcome does the source give for `O=C(NC1CCSC1)c1cccc(Cl)c1` (centres undefined) here?
Answer: inactive

Question: With `O=C(NC1CCCC1)c1cccc(Cl)c1` as the molecule, how does the outcome read?
Answer: inactive

Question: With `Cc1ccc2nc(-c3ccc4c(c3)OCCO4)cn2c1` as the molecule, how does the outcome read?
Answer: inactive

Question: With `N#CC(c1ccc(Cl)nn1)c1ccccc1Cl` (centres undefined) as the molecule, how does the outcome read?
Answer: inactive

Question: Which outcome does the source give for `COC(=O)c1ccc(OC(=O)c2ccco2)cc1` here?
Answer: inactive

Question: Which outcome does the source give for `C#CCSc1ncc(-c2ccccc2)cn1` here?
Answer: inactive

Question: With `N#CC(c1ccc(Cl)cc1)c1ccc(Cl)nn1` (centres undefined) as the molecule, how does the outcome read?
Answer: inactive

Question: With `COc1ccc(/C=C/C(=O)c2ccoc2)cc1` as the molecule, how does the outcome read?
Answer: inactive

Question: With `COC(=O)c1ccc(OC(=O)c2cccs2)cc1` as the molecule, how does the outcome read?
Answer: inactive

Question: For `CC(C)N=C(NC#N)SCc1ccccc1F`, which outcome is on record?
Answer: inactive

Source: PubChem BioAssay AID504942 (Broad Institute, 2011)
